We go through 7 molecules from PubChem BioAssay (EPA / NIEHS).

Each structure is given as a SMILES string. Calls of active or inactive are those of the source. How the source made its calls: active means hit-call score of the fitted dose curve at least 0.9, where 1 is the maximum; inactive means score below 0.9.

Assay [1] in a line: ATG_CMV_CIS: Attagene CIS-FACTORIAL HepG2 Assay for human CMV (Internal Marker) (AID 2282928).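 Further: endpoint acts as a background internal control marker rather than a target.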 The settings on record: HepG2 CMV promoter reporter, transcription factor profiling; actives raise or lower the signal. The essentials: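 Endogenous transcription factor activity read in HepG2 via transfected cis-promoter reporter units. After 24 h dosing, reporter mRNA measured by RT-PCR/capillary electrophoresis; gain or loss of signal fit relative to DMSO.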

Assay [2] in a line: ATG_DR4_LXR_CIS: Attagene CIS-FACTORIAL HepG2 Assay for human Liver X Receptor (LXR), DR4 submotif (AID 2282929). The settings on record: HepG2 Attagene DR4 cis-reporter, mRNA transcription; actives raise or lower the signal. The method in brief: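 After transient transfection with multiplexed cis-promoter reporter units, HepG2 cells received test chemicals for 24 h. Reporter mRNA induction, detected by fluorescence after RT-PCR and capillary electrophoresis, was scored relative to DMSO.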

Assay [3] can be described thus: ATG_AP_2_CIS: Attagene CIS-FACTORIAL HepG2 Assay for human Activator Protein 2 (AP-2) (AID 2282932). The following applies: HepG2 AP-2 cis-reporter, Attagene transcription factor profiling; actives raise or lower the signal. The essentials: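 HepG2, transient MRTU transfection, cis-regulated reporters; 24 h compound exposure; RNA isolated, RT-PCR, 6-FAM labelling, HpaI digest, CE fluorescence. DMSO = negative control/baseline, bidirectional fit.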

In assay [4] the target is Transcription factor E2F1 (Homo sapiens) (UniProt Q01094). Briefly: ATG_E2F_CIS: Attagene CIS-FACTORIAL HepG2 Assay for human E2F Transcription Factor 1 (AID 2282935). The following applies: HepG2 Attagene cis-reporter, E2F reporter RNA transcripts; actives raise or lower the signal. The method in brief: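 Cis-element reporter mRNA induction in transiently transfected HepG2, 24 h exposure. Activity fitted in both directions relative to DMSO negative control.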

A short description of assay [5]: ATG_M_61_CIS: Attagene CIS-FACTORIAL HepG2 Assay for M61 Transcription Factor (Internal Marker) (AID 2282937). The settings on record: HepG2 Attagene CIS-FACTORIAL M61 internal marker reporter; actives raise or lower the signal. The method in brief:
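Using transiently transfected HepG2 liver cells, reporter transcript levels were assessed 24 h post-dosing by RT-PCR and capillary electrophoresis. Changes in either direction were fitted relative to DMSO controls.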

A short description of assay [6]: ATG_EGR_CIS: Attagene CIS-FACTORIAL HepG2 Assay for human Early Growth Response 1 (EGR1) (AID 2282938). The settings on record: HepG2 Attagene CIS-FACTORIAL EGR reporter mRNA; actives raise or lower the signal. The method in brief:
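Fluorescent capillary-electrophoresis signal of reporter cDNA fragments serves as read-out. HepG2 cells bear transiently transfected cis-promoter reporter units and are exposed 24 h; gain- or loss-of-signal is fitted against DMSO.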

A short description of assay [7]: ATG_Ets_CIS: Attagene CIS-FACTORIAL HepG2 Assay for human Erythroblast Transformation Specific (ETS) (AID 2282941). The following applies: HepG2 ETS cis-reporter transcription, actives raise or lower the signal. The method in brief:
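Steps: transfect HepG2 with multiple reporter units; treat compound 24 h; isolate RNA, DNase-treat, reverse-transcribe; PCR-amplify, label with 6-FAM, digest with HpaI; separate by capillary electrophoresis. Activity fitted both directions versus DMSO.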

Assay [8] has as its target Hepatocyte nuclear factor 3-beta (Homo sapiens) (UniProt Q9Y261). Briefly: ATG_FoxA2_CIS: Attagene CIS-FACTORIAL HepG2 Assay for human Forkhead box A2 (FOXA2) (AID 2282942). The following applies: HepG2 cis-reporter transcription factor activity, 24 h; actives raise or lower the signal. The method in brief:
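Fluorescence signal of reporter cDNA fragments, separated by capillary electrophoresis, reflects endogenous transcription factor activity in transfected HepG2 after 24 h. Both increases and decreases fitted against DMSO.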

A short description of assay [9]: ATG_FoxO_CIS: Attagene CIS-FACTORIAL HepG2 Assay for human Forkhead box O (FoxO) (AID 2282943). The following applies: HepG2 Attagene cis-reporter, FoxO element, mRNA; actives raise or lower the signal. The essentials:
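Human hepatoma HepG2 cells carry transiently introduced reporter transcription units controlled by cis promoter elements. Chemical treatment lasted 24 h, and mRNA signal was compared with DMSO.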

Assay [10] can be described thus: ATG_GATA_CIS: Attagene CIS-FACTORIAL HepG2 Assay for human GATA Binding Protein (AID 2282944). The settings on record: HepG2 GATA cis-element reporter, Attagene multiplex mRNA; actives raise or lower the signal. The essentials: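 Measures endogenous transcription factor-driven reporter mRNA in HepG2 cells transiently carrying cis-regulated constructs. 24 h dosing; RNA via oligo(dT) reverse transcription, PCR, HpaI digestion, capillary electrophoresis; fitted relative to DMSO.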

A short description of assay [11]: ATG_ISRE_CIS: Attagene CIS-FACTORIAL HepG2 Assay for human Interferon Regulatory Factor 1 (IRF1) binding to an Interferon-Stimulated Response Element (ISRE) (AID 2282948). The following applies: HepG2 ISRE cis-reporter (Attagene), mRNA transcription readout; actives raise or lower the signal. The essentials:
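Transfected HepG2 (multiple reporter transcription units, cis elements) dosed 24 h. RNA → oligo(dT) RT → PCR → 6-FAM primer extension → HpaI → CE. DMSO = negative control/baseline.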

Assay [12] can be described thus: ATG_M_32_CIS: Attagene CIS-FACTORIAL HepG2 Assay for M32 Transcription Factor (Internal Marker) (AID 2282949).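 Further: background control marker of the multiplexed CIS panel rather than a real target.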 The settings on record: HepG2 Attagene cis-factorial M32 reporter, mRNA; actives raise or lower the signal. The essentials: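 Fluorescent capillary electrophoresis peaks of HpaI-digested, FAM-labelled RT-PCR reporter products give the signal. Source: transiently transfected human liver HepG2 cells, 24 h after chemical dosing; bidirectional fitting against DMSO.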

Assay [13] can be described thus: ATG_MRE_CIS: Attagene CIS-FACTORIAL HepG2 Assay for human Metal Responsive Element (MRE) (AID 2282954). The settings on record: HepG2 MRE cis-reporter transcription, Attagene multiplex; actives raise or lower the signal. The essentials:
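Transient MRTU transfection of HepG2 (FuGene 6); 24 h dosing; total RNA → oligo(dT) RT, PCR, 6-FAM primer extension, HpaI cut, CE. Bidirectional fit vs DMSO.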

The target of assay [14] is Paired box protein Pax-6 (Homo sapiens) (UniProt P26367). Briefly: ATG_Pax6_CIS: Attagene CIS-FACTORIAL HepG2 Assay for human Paired Box 6 (PAX6) (AID 2282956). The settings on record: HepG2 CIS-FACTORIAL PAX6 reporter transcription, RNA readout; actives raise or lower the signal. The essentials: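 Transient MRTU transfection of HepG2 → compound exposure 24 h → TriZol RNA, oligo(dT) RT → PCR, 6-FAM primer extension, HpaI cut → capillary electrophoresis; activity fitted both directions against DMSO.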

A short description of assay [15]: ATG_PXRE_CIS: Attagene CIS-FACTORIAL HepG2 Assay for human Pregnane X Receptor Element (PXRE) (AID 2282957). The settings on record: HepG2 Attagene CIS-FACTORIAL PXRE reporter, mRNA; actives raise or lower the signal. The method in brief: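 Cis-element reporter mRNA in human hepatoma HepG2 cells is measured 24 h post-dosing by RT-PCR, primer-extension labeling and capillary electrophoresis; gain or loss of signal is fitted relative to DMSO.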

Assay [16] in a line: ATG_Sox_CIS: Attagene CIS-FACTORIAL HepG2 Assay for human SRY-box transcription factor (SOX) (AID 2282960). The settings on record: HepG2 Attagene cis-factorial SOX reporter, mRNA; actives raise or lower the signal. The essentials:
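Using transiently transfected HepG2 cells, reporter transcription driven by cis elements was assessed 24 h after dosing. Signal was fluorescence of capillary-separated RT-PCR products, with DMSO defining baseline activity.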

Assay [17] is described as follows: ATG_SREBP_CIS: Attagene CIS-FACTORIAL HepG2 Assay for human Sterol Regulatory Element Binding (SREBP) (AID 2282962). The following applies: HepG2 Attagene cis-factorial SREBP reporter, mRNA; actives raise or lower the signal. The method in brief: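 Transfected HepG2 (cis-regulated reporter library, endogenous TFs) → compound 24 h → total RNA → oligo(dT) RT → reporter-specific PCR → FAM primer extension, HpaI cut → CE fluorescence. Fit bidirectional vs DMSO.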

Assay [18] is described as follows: ATG_TCF_b_cat_CIS: Attagene CIS-FACTORIAL HepG2 Assay for human T-Cell-Factor with beta-catenin (TCF/b-cat) (AID 2282965). The following applies: HepG2 TCF/beta-catenin cis-reporter transcription, actives raise or lower the signal. The method in brief:
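Measured: reporter mRNA in HepG2 transiently transfected with cis-promoter reporter units, 24 h after chemical addition. Fitting was bidirectional, DMSO as negative control.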

A short description of assay [19]: ATG_TAL_CIS: Attagene CIS-FACTORIAL HepG2 Assay for human TAL Basal Promoter (AID 2282966).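 Further: background control endpoint measuring basal TAL promoter reporter mRNA not a specific factor.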 The settings on record: HepG2 Attagene cis-factorial TAL promoter reporter; actives raise or lower the signal. The method in brief: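 In this cell-based multiplex, HepG2 liver cells bearing cis-promoter reporter constructs are dosed for 24 hours. Total RNA is reverse-transcribed and amplified, labelled fragments are sized by capillary electrophoresis, and signal changes are fitted bidirectionally versus DMSO.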

Assay [20] is described as follows: ATG_TGFb_CIS: Attagene CIS-FACTORIAL HepG2 Assay for human Transforming Growth Factor (TGF) (AID 2282967). The settings on record: HepG2 Attagene CIS TGFb reporter, mRNA transcription; actives raise or lower the signal. The method in brief:
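After a 24-hour incubation with compound, transfected HepG2 cells were lysed for RNA; reporter cDNA was amplified, fluorescently end-labeled and separated by CE. DMSO served as baseline for bidirectional fits.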

Paired box protein Pax-6 (Homo sapiens), sequence (P26367 whole entry, looked up): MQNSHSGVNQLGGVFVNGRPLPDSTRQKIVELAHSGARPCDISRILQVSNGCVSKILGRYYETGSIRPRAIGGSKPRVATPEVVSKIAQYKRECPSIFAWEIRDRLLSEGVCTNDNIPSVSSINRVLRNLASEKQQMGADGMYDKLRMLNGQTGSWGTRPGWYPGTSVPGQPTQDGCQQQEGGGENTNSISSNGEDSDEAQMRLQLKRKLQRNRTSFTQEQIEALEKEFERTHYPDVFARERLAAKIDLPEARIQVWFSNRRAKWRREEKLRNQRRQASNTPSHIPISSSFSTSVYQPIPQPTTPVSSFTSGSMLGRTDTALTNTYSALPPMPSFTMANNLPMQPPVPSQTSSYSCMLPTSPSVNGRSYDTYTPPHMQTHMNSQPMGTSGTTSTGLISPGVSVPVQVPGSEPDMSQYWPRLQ
Transcription factor E2F1 (Homo sapiens), sequence (Q01094 whole entry, looked up): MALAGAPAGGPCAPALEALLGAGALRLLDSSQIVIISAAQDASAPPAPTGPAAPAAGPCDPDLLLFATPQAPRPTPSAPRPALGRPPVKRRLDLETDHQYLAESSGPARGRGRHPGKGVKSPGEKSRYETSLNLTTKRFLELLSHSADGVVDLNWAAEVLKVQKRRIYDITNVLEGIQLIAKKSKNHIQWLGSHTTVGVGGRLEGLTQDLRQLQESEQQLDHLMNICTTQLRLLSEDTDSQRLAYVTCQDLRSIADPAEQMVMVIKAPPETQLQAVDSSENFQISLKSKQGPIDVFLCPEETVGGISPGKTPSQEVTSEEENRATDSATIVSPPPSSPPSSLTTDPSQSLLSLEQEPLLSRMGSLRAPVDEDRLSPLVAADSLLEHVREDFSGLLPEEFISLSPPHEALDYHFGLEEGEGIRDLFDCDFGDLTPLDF
Hepatocyte nuclear factor 3-beta (Homo sapiens), sequence (Q9Y261 whole entry, looked up, the tested form may be a part): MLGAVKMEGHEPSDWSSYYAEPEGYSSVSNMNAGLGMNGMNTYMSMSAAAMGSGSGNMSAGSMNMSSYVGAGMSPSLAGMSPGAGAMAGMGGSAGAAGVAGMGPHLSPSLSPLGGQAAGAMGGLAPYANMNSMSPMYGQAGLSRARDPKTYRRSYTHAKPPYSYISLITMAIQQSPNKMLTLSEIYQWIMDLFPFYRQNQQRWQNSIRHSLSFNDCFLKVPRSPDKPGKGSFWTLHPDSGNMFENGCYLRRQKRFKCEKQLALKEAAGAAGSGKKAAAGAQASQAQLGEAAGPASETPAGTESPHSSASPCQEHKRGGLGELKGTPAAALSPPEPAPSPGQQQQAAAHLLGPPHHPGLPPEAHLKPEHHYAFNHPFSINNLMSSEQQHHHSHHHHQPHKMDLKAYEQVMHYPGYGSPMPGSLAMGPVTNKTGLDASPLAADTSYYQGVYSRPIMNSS

For `CCC(C)(C)O`, the result in assay [1], in assay [2], in assay [3], in [4], in [5] and in assay [6] was inactive. Besides, the call in [7], in [8], in [9], in assay [10], in assay [11] and in assay [12] was inactive. The result in [13], in [14], in assay [15], in assay [16], in assay [17] and in [18] was inactive. The molecule was classed as inactive in [19] and in assay [20].
The term AC50 denotes the concentration giving half of the maximal activity seen. As to `O=P1(NCCCl)OCCCN1CCCl` (stereo not given), the call in [1], in [2], in assay [3], in assay [4], in assay [5] and in [6] was inactive. Besides, the outcome in assay [7], in assay [8], in assay [9], in [10], in assay [11] and in assay [12] was inactive. The outcome in assay [13], in assay [14], in [16], in assay [17], in assay [18] and in assay [19] was inactive. Besides, the call in assay [20] was inactive. For the same molecule, the AC50 in assay [15] was 50.2 µM (active).
Take `C=Cc1cccc(CCl)c1`: the molecule was called inactive in assay [1], in assay [2], in assay [3], in assay [4], in assay [5] and in [6]. Further, the call in assay [8], in [9], in assay [10], in assay [12], in assay [13] and in assay [14] was inactive. In addition, the call in assay [16], in assay [17], in assay [18], in assay [19] and in assay [20] was inactive. Moreover, the AC50 in assay [7] is 100 µM (active); in assay [11], 100 µM (active); in assay [15] it was 46.2 µM (active).
As to `CCOP(=O)(OCC)OCC`, the call in assay [1], in [2], in [3], in assay [4], in assay [5] and in [6] was inactive. The molecule was called inactive in [7], in assay [8], in assay [9], in [10], in assay [11] and in [12]. Further, the molecule was classed as inactive in assay [13], in assay [14], in [15], in assay [16], in [17] and in [18]. For the same molecule, the molecule was called inactive in [19] and in assay [20].
In the case of `CC(C)(O)C#N`, the call in assay [1], in [2], in assay [3], in assay [4], in [5] and in [6] was inactive. Moreover, the outcome in [7], in assay [8], in assay [9], in assay [10], in assay [11] and in [12] was inactive. For the same molecule, the molecule was called inactive in assay [13], in assay [14], in assay [16], in assay [17], in [18] and in [19]. Also, the result in [20] was inactive. Moreover, the AC50 in assay [15] is 27.4 µM (active).
In the case of `[Cl-].[Cl-].[Cl-].[Yb+3]`, the call in assay [1], in [2], in assay [3], in assay [4], in assay [5] and in assay [6] was inactive. In addition, the molecule was classed as inactive in assay [7], in assay [8], in assay [9], in assay [10], in assay [11] and in assay [12]. For the same molecule, the outcome in [13], in assay [14], in [15], in [16], in assay [17] and in assay [18] was inactive. For the same molecule, the result in assay [19] and in assay [20] was inactive.
For `CC(C)CCCCCCCOC(=O)c1ccccc1C(=O)OCCCCCCCC(C)C`, the molecule was classed as inactive in assay [1], in assay [2], in [3], in [4], in [5] and in assay [6]. The molecule was called inactive in [7], in assay [8], in assay [9], in assay [10], in assay [11] and in assay [12]. The molecule was called inactive in assay [13], in assay [14], in [16], in assay [17], in assay [18] and in assay [19]. The molecule was called inactive in assay [20]. In [15], the AC50 was 1.19 µM (active).
